# In the supplement of paper PMC10849652:
# About 7,900 targets were measured; listed, in parts, are those with a hit and a random draw of the rest. About 0.6% of all pairs of compound and target were hits. Unmarked numbers belong to inactive results.
# Experiments:
# Assay in all cases: log2 fold change, soluble protein after heating vs DMSO (PISA); higher = thermal stabilisation; K562 cells, 10 uM, 30 min; active = over 0.2 and 3.5 SD of the protein, either way, in both replicates (recomputed)
# [1] = compound: COC1=CC=C(C=C1)CN2C=CC3=C2C=C(C=C3)C(=O)NO
# Method in brief: (§1)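 K562 cells (2×10^6 cells/mL) were treated with 10 μM compound for 30 min, and aliquots were heated for 3 min over 48°C-58°C. Pooled aliquots were extracted in PBS with 0.5% NP-40 at 4°C, and the supernatant after 21,000xg for 90 min was measured by TMTpro 16plex LC-MS/MS with channel sums equalised. Reported thermal stability, relative to control samples and from duplicates, is a log2 fold change.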
# filanesib = compound: CON(C)C(=O)N1N=C(c2cc(F)ccc2F)S[C@@]1(CCCN)c1ccccc1 [filanesib]
# Method in brief: as §1
# zotarolimus = compound: CO[C@H]1C[C@@H]2CC[C@@H](C)[C@@](O)(O2)C(=O)C(=O)N2CCCC[C@H]2C(=O)O[C@H]([C@H](C)C[C@@H]2CC[C@H](n3cnnn3)[C@H](OC)C2)CC(=O)[C@H](C)/C=C(\C)[C@@H](O)[C@@H](OC)C(=O)[C@H](C)C[C@H](C)/C=C/C=C/C=C/1C [zotarolimus]
# Method in brief: as §1
# idasanutlin = compound: COc1cc(C(=O)O)ccc1NC(=O)[C@@H]1N[C@@H](CC(C)(C)C)[C@](C#N)(c2ccc(Cl)cc2F)[C@H]1c1cccc(Cl)c1F [idasanutlin]
# Method in brief: as §1
# alisertib = compound: COc1cc(Nc2ncc3c(n2)-c2ccc(Cl)cc2C(c2c(F)cccc2OC)=NC3)ccc1C(=O)O [alisertib]
# Method in brief: as §1
# [2] = compound: COc1cc2nc(-c3cc(F)ccc3O)nc(N[C@@H]3CNC[C@H]3C(C)(C)O)c2cc1OC
# Method in brief: as §1
# gefitinib = compound: COc1cc2ncnc(Nc3ccc(F)c(Cl)c3)c2cc1OCCCN1CCOCC1 [gefitinib]
# Method in brief: as §1
# [3] = compound: COc1cccc2cc(-c3nc([C@H]4CC[C@H](C(=O)O)CC4)n4ncnc(N)c34)[nH]c12
# Method in brief: as §1
# lapatinib = compound: CS(=O)(=O)CCNCc1ccc(-c2ccc3ncnc(Nc4ccc(OCc5cccc(F)c5)c(Cl)c4)c3c2)o1 [lapatinib]
# Method in brief: as §1
# pictilisib = compound: CS(=O)(=O)N1CCN(Cc2cc3nc(-c4cccc5[nH]ncc45)nc(N4CCOCC4)c3s2)CC1 [pictilisib]
# Method in brief: as §1
# Chain of UniProt Q86WV6 (Q86WV6 whole entry, looked up): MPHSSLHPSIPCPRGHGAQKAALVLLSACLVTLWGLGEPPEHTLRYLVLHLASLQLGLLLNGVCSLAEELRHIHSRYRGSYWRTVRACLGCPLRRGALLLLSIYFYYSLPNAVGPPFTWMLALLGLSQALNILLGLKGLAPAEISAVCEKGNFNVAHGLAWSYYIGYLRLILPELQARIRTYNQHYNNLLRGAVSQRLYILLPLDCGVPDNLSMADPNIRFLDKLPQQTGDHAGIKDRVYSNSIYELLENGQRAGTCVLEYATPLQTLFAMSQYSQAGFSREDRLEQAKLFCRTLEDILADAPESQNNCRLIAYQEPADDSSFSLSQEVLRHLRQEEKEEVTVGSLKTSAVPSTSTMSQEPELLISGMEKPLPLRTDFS
# Chain of UniProt Q7Z5K2 (Q7Z5K2 whole entry, looked up): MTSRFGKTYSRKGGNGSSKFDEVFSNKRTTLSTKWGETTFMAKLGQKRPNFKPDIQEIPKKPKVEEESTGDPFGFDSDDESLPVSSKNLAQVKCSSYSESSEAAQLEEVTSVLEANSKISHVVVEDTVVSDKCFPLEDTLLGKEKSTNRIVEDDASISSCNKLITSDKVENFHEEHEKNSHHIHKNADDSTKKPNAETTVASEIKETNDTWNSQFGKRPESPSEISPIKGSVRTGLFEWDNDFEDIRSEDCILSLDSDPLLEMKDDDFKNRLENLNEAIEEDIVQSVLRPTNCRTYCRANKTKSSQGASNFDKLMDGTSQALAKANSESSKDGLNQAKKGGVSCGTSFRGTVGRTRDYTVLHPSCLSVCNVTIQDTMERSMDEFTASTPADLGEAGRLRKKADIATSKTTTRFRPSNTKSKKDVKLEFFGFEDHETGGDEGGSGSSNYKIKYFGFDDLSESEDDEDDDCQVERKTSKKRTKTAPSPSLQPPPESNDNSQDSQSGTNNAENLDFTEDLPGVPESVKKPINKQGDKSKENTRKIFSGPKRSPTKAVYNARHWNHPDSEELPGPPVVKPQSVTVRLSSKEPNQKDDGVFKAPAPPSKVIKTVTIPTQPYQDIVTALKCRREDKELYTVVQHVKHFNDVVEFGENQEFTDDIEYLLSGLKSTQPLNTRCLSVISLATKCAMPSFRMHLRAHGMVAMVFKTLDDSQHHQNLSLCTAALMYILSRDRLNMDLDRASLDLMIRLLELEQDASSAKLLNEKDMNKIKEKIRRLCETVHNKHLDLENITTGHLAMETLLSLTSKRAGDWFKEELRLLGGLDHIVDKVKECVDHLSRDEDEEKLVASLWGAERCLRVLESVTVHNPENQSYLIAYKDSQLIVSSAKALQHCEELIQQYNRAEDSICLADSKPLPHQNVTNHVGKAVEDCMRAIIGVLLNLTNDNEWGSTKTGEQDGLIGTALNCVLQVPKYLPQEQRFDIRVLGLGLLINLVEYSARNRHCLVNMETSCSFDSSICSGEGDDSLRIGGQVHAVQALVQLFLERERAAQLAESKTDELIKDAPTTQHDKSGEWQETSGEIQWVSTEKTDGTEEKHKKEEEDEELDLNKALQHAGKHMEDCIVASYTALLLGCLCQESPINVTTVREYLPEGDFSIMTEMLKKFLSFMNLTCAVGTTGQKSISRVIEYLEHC
# Chain of UniProt Q99986 (Q99986 whole entry, looked up): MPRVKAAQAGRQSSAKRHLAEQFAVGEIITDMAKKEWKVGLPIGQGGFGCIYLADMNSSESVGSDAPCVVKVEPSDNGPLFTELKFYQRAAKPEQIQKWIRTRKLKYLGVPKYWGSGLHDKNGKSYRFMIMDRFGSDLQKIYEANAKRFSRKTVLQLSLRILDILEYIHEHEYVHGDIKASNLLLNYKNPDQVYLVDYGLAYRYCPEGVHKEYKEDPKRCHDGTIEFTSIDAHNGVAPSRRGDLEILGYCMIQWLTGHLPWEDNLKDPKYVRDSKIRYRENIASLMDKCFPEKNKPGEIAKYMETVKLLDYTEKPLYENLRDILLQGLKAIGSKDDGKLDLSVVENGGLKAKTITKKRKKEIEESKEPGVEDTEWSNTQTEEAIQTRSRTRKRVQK
# Chain of UniProt P57081 (P57081 whole entry, looked up): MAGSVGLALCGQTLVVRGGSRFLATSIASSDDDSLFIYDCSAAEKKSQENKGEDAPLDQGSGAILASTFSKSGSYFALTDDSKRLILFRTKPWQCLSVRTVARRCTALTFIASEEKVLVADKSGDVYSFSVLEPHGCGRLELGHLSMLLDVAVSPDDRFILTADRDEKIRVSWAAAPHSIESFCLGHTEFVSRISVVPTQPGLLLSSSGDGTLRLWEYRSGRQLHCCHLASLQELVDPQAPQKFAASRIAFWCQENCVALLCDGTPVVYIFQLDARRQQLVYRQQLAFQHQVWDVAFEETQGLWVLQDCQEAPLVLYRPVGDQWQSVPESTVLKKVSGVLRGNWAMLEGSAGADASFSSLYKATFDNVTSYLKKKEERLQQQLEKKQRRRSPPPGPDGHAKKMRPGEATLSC
# Chain of UniProt A3KMH1 (A3KMH1 whole entry, looked up): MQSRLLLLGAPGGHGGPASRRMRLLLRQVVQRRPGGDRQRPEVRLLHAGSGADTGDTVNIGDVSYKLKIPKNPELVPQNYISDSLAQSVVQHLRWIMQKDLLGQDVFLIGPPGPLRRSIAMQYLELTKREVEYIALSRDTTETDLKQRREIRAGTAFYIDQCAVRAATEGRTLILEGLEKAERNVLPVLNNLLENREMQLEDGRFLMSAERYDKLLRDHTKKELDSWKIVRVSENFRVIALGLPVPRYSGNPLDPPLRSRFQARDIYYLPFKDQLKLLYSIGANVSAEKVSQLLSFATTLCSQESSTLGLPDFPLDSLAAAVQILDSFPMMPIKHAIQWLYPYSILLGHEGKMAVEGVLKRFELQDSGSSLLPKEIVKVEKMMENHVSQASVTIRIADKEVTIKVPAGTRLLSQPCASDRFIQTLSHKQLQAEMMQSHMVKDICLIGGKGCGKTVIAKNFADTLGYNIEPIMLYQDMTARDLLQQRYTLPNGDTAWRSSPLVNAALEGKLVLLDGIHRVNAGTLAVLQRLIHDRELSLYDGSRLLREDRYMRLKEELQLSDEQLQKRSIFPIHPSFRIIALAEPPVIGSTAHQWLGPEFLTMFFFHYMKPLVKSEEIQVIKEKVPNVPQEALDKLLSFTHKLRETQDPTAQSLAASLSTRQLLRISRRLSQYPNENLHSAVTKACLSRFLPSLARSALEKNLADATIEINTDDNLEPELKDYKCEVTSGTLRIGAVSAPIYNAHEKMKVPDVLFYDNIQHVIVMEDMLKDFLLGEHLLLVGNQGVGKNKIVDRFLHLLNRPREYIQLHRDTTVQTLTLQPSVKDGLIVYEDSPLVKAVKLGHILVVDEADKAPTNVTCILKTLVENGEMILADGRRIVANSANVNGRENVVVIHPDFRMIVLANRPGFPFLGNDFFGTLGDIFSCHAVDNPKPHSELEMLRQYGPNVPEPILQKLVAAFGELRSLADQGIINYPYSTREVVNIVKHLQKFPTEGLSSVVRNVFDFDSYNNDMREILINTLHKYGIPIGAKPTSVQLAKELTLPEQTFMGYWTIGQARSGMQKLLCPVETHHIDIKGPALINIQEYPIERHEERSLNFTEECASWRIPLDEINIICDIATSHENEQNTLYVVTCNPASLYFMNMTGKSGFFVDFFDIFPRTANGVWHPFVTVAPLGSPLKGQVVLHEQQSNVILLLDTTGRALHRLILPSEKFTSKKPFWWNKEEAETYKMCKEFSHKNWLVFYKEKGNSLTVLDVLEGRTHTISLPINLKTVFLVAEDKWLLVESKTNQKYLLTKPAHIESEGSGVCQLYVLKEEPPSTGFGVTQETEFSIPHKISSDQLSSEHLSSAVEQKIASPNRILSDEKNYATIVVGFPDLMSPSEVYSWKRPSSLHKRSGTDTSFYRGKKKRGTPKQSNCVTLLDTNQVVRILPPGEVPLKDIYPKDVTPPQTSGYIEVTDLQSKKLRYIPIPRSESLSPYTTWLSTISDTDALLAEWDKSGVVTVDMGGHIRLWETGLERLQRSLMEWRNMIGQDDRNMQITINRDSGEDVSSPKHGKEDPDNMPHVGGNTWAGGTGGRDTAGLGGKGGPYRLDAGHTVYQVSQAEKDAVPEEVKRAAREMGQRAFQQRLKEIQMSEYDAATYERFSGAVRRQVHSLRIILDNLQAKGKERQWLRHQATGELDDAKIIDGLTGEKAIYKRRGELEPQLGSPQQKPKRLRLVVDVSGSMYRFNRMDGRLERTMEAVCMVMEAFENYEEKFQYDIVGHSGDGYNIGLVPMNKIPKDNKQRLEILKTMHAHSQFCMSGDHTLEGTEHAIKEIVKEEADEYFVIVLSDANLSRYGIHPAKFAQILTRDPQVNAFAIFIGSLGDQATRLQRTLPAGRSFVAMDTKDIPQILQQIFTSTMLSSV
# Chain of UniProt Q9Y5K5 (Q9Y5K5 whole entry, looked up): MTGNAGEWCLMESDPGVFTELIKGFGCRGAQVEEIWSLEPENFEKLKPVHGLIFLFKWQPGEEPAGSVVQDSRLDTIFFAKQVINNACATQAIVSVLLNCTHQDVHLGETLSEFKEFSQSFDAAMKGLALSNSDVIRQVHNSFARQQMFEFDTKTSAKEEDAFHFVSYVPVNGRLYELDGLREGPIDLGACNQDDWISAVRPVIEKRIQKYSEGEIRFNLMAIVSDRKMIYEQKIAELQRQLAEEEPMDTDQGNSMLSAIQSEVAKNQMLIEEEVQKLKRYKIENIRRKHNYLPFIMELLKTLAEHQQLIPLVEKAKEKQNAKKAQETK
# Chain of UniProt Q9BV38 (Q9BV38 whole entry, looked up): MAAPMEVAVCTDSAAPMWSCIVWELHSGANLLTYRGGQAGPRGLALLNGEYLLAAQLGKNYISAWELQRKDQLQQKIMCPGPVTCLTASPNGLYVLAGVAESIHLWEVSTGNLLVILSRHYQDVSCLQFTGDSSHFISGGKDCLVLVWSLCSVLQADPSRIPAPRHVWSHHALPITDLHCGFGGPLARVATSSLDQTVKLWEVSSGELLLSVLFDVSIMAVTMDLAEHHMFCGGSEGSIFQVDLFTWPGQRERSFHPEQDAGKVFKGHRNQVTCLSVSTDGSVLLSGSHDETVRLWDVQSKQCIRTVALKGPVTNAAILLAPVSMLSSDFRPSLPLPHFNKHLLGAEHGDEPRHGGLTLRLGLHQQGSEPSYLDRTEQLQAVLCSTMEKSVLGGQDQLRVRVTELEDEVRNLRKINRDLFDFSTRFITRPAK
Target,log2 fold change [1],log2 fold change (filanesib),log2 fold change (zotarolimus),log2 fold change (idasanutlin),log2 fold change (alisertib),log2 fold change [2],log2 fold change (gefitinib),log2 fold change [3],log2 fold change (lapatinib),log2 fold change (pictilisib)
VPS11 (UniProt Q9H270),-0.019,-0.038,0.053,-0.063,-0.022,-0.032,-0.005,-0.041,-0.045,-0.013
TNPO3 (UniProt Q9Y5L0),0.053,-0.094,0.036,-0.074,-0.064,-0.035,-0.012,-0.004,-0.035,0.077
TRIP10 isoform 2 (UniProt Q15642),-0.032,-0.213,0.013,0.128,-0.029,0.109,0.062,-0.09,-0.083,0.06
TRIM44 (UniProt Q96DX7),-0.074,0.022,0.005,-0.025,0.008,-0.047,-0.027,-0.033,0.025,0.039
UBE2S (UniProt Q16763),0.003,0.01,0.045,-0.05,0.015,0.053,-0.009,0.001,-0.035,0.058
TSEN2 (UniProt Q8NCE0),0.018,0.043,0,-0.065,-0.075,0.077,0.028,0.114,-0.015,0.013
TOM1L1 (UniProt O75674),-0.006,0.06,0.008,-0.142,-0.073,0.061,0.056,-0.051,-0.007,-0.076
TUBAL3 (UniProt A6NHL2),-0.037,-0.058,-0.064,-0.218,0.048,0,-0.059,0.015,0.075,0.052
UGDH (UniProt O60701),0.164,0.001,0.053,-0.043,0.067,0.04,0.118,0.059,-0.036,0.022
UCHL5 (UniProt Q9Y5K5),0.023,-0.035,0.026,-0.044,-0.048,0.04,0.008,-0.031,-0.023,0.012
WDR61 (UniProt Q9GZS3),-0.121,-0.031,0.008,-0.05,-0.082,0.14,-0.035,0.065,-0.104,0.042
WASHC5 (UniProt Q12768),-0.059,-0.017,0.043,0.034,-0.088,0.083,0.044,-0.021,-0.024,-0.05
WDR4 (UniProt P57081),0.017,-0.022,0.004,-0.096,-0.059,-0.058,-0.01,0.049,0.206,0.131
VWA8 (UniProt A3KMH1),-0.025,-0.052,-0.027,-0.119,-0.037,0.006,0.011,0.077,0,0.01
TNNC2 (UniProt P02585),-0.037,0.038,-0.006,0.007,-0.172,0.014,0.008,0.045,-0.027,0.025
TNFRSF10A (UniProt O00220),-0.046,0.028,-0.035,0.058,-0.021,0.024,-0.012,-0.002,-0.073,0.304 (active)
TP53BP1 isoform 2 (UniProt Q12888),0.006,0.059,0.054,0.04,0.046,-0.089,-0.014,-0.041,0.028,0
WAPL isoform 3 (UniProt Q7Z5K2),0.052,-0.009,0.128,-0.027,0.038,-0.273,-0.006,-0.003,0,0.027
TNPO2 (UniProt O14787),-0.022,-0.005,0.065,-0.194,-0.071,-0.069,0.027,-0.038,-0.048,-0.076
UBAP1 isoform 4 (UniProt Q9NZ09),-0.018,0.078,0.045,-0.014,-0.034,-0.017,0.088,-0.018,0.23,-0.005
TPR (UniProt P12270),-0.048,0.115,0.049,0.055,-0.076,0.065,-0.056,-0.06,0.044,0.036
TMEM164 (UniProt Q5U3C3),0.045,-0.306,-0.039,-0.031,0.211,0.098,-0.013,0.198,-0.06,0.008
TNPO1 (UniProt Q92973),-0.008,-0.096,0.012,-0.023,-0.074,-0.156,-0.001,-0.012,-0.005,-0.02
TXN2 (UniProt Q99757),0.039,0.015,0.211,0.108,-0.19,-0.015,0.042,-0.023,-0.078,-0.186
TMEM173 (UniProt Q86WV6),-0.177,0.007,0.025,-0.209,-0.073,0.034,-0.013,-0.008,-0.062,-0.037
TMEM214 (UniProt Q6NUQ4),-0.003,0.185,-0.013,-0.045,-0.041,0.282 (active),-0.012,-0.111,0.046,-0.055
WDR18 (UniProt Q9BV38),-0.04,0.02,-0.024,0.039,-0.041,0.056,0.024,0.035,0.005,-0.004
VRK1 (UniProt Q99986),0.098,-0.07,-0.123,-0.119,0.06,0.316,-0.018,-0.003,-0.059,0.086
TOMM20 (UniProt Q15388),-0.011,-0.213,0.005,-0.022,-0.029,-0.25,0.005,-0.001,0.045,0.007
